High-throughput results as filed in PubChem BioAssay.
Shown are actives, neighbours in structure and some others; about 3.5% of the full set was active somewhere.
TEAD-YAP inh: TEAD-YAP interaction inhibition; HEK-TIYL cells, TEAD-Gal4/YAP UAS-luciferase luminescence; inhibition, % at 9.12 µM; 640,000 tested, 1.4% active; AID 1259422; in the data active means inhibition above about 32%
MITF inh: inhibitors of human MITF. O75030. AlphaScreen MITF homodimerization, bead proximity signal. inhibition, % at 2.6 µM. 650,000 tested, 0.91% active. AID 1259374; in the data active means inhibition above about 50%
Target sequence (O75030 whole entry, looked up): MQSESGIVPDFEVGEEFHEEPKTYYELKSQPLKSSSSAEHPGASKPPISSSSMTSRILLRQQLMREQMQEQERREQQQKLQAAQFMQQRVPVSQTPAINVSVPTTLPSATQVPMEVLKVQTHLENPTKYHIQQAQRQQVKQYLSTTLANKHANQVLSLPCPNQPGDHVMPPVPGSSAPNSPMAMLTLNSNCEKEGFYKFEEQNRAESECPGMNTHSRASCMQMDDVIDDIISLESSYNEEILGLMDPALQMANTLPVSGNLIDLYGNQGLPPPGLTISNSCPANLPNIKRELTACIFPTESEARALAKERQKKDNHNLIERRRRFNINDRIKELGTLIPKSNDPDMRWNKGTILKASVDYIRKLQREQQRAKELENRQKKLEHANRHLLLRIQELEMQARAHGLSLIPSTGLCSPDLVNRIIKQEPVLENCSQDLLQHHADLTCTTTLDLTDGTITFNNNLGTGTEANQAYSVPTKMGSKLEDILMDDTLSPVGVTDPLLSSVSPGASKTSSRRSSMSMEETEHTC
FBW7 act: activators of human E3 ligase FBW7. Q969H0. AlphaScreen FBW7–phospho-cyclin E peptide binding, activator screen. normalized activity (activation), % at 26.1 µM. 650,000 tested, 0.13% active; in the data active means normalized activity above about 1.9%;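 further: purified mutant Fbw7 with reduced substrate affinity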
GPR151 activ: activates the human receptor GPR151; Q8TDV0; PathHunter beta-arrestin GPR151 cells, luminescence; activation, % at 11.2 µM; 650,000 tested, 1% active; AID 1508602; in the data active means activation above about 4.9%
Large screens that a line does not name were inactive.

Cc1cc(C)nc(Sc2ccc(NC(=O)/C=C\C(=O)O)cc2)n1	none
COCCOC(=O)c1ccc(NC(=O)c2ccc(OC)c(OC)c2)cc1	none
NC(N)=NC(N)=Nc1cccc([N+](=O)[O-])c1	none
Cc1ccc(N=c2oc3ccc4ccccc4c3cc2-c2nc3ccccc3s2)cc1C	none
COC(=O)c1cccc(-n2c(C)cc(/C=C(/C#N)C(=O)NCc3ccco3)c2C)c1	none
COC(=O)CN(c1ccc(C)cc1)S(=O)(=O)c1c(C)[nH]c(=O)[nH]c1=O	none
CCOC(=O)c1cnn(-c2nc3ccccc3[nH]2)c1N	TEAD-YAP inh 42.5
CCOc1ccc(C(c2nnnn2CCOC)N2CCN(c3ccccc3F)CC2)cc1 (stereo unspecified)	none
CCN1CCN(C(c2cccnc2)c2ccc3cccnc3c2O)CC1 (stereo unspecified)	MITF inh 68
Cc1ccc2c(c1)N(C)/C(=C/c1cccc[n+]1C)S2	TEAD-YAP inh 55
Cc1ccc(Nc2nc(-c3c(C)nc4cc(C)ccn34)cs2)c(C)c1	TEAD-YAP inh 41.7
OCC1CCCN1c1nc(NCCN2CCOCC2)c2ncn(-c3ccsc3)c2n1 (stereo unspecified)	TEAD-YAP inh 61
CN(C)c1ccc(/C=C/c2nc3ccccc3c(=O)n2-c2ccc([N+](=O)[O-])cc2)cc1	none
CCOc1ccc2c(c1)N(S(=O)(=O)c1ccc(NC(C)=O)cc1)C(C)(C)C=C2C	TEAD-YAP inh 73
c1cc(-n2cnc3c(NC4CC4)nc(N4CCN(Cc5ccc6c(c5)OCO6)CC4)nc32)cs1	TEAD-YAP inh 36.7
Nc1nc(NCc2cccc(C(F)(F)F)c2)cc(-c2ccccc2)n1	TEAD-YAP inh 45
Cc1nc(N2CCC(C(=O)N(C)Cc3ccsc3)CC2)nc2cc3c(cc12)CCC3	none
Cn1cnnc1-c1ccc(Nc2nccc(-c3cncc(N4CCOCC4)c3)n2)cc1	TEAD-YAP inh 33
Cc1cccc(N2CCN(C(c3ccncc3)c3nnnn3C(C)(C)C)CC2)c1C (stereo unspecified)	TEAD-YAP inh 62
COc1ccc(-c2nc(Nc3ccc(NC(C)=O)cc3)c3ncn(CCN4CCCC4=O)c3n2)cc1	none
CCCCc1ccc(-c2nc(Nc3ccc(C(F)(F)F)cc3)c3ccccc3n2)cc1	TEAD-YAP inh 38
COC(=O)CCNC(=O)NC(CCC(C)C)c1c(-n2cccc2)sc2c1CCN(C)C2 (stereo unspecified)	none
COC(=O)CSc1nc(C)nc2scc(-c3cccs3)c12	none
Cc1ccc(CN2CCN(Cc3cnn(C(C)C)c3)CC2CCO)cc1 (stereo unspecified)	none
O=C(Cc1ccc(-n2cccc2)cc1)NCc1ccc(F)cc1	TEAD-YAP inh 59.5
CC(=O)NC(c1ccc(C)cc1)c1ccc2cccnc2c1O (stereo unspecified)	TEAD-YAP inh 85, MITF inh 51
c1csc(CNc2ncnc3ccccc23)c1	TEAD-YAP inh 51.1
c1nc(NCCN2CCOCC2)c2c3c(sc2n1)CCCC3	none
O=C(CN1CCC(N2CCCCC2)CC1)Nc1ccc2c(c1)OCCO2	none
COc1cc(NC(=O)c2csc(-c3cccc(C(C)=O)c3)n2)cc(OC)c1OC	none
CCCCN1/C(=C/c2cccc[n+]2C)Sc2cc(NC(C)=O)ccc21	none
Cc1ccc(C(=O)NC(NC(C)C)C(Cl)(Cl)Cl)cc1 (stereo unspecified)	none
c1ccc(CNc2ncnc3sccc23)nc1	none
Cc1sccc1/C=N/Nc1cccc([N+](=O)[O-])c1	none
O=C(N/N=C1\CCSC1)c1ccc2c(c1)OCO2	none
Cc1nc(NCc2cccnc2)c2c(C)c(C)sc2n1	none
O=C1c2ccccc2-c2onc3c(N4CCCCCC4)cc(NCCO)c1c23	TEAD-YAP inh 37
Cc1cccc(N2CCN(C(=O)c3cccc(N4CCCC4=O)c3)C(C)C2)c1 (stereo unspecified)	TEAD-YAP inh 58
CSc1nc2c(sc3ccccc32)c(=O)n1CC1CCCO1 (stereo unspecified)	none
Cc1nc2c(-c3ccccc3)cnn2c(N)c1-c1ccccc1	TEAD-YAP inh 89.6
CCOc1ccc(C2CC(=O)c3c([nH]c(C(=O)OC)c3C)C2)cc1OC (stereo unspecified)	none
CCOc1ccc(N2C(=O)/C(=C\c3ccc(Br)s3)S(=O)(=O)C2c2cccc([N+](=O)[O-])c2)cc1 (stereo unspecified)	none
Cc1ccc(Nc2nnc(C)c(=O)[nH]2)cc1Cl	none
CC(=O)c1ccc(NC(=O)c2ccccn2)cc1	TEAD-YAP inh 87
CC(C)C(OC(=O)c1ccco1)C(=O)NCc1ccccc1 (stereo unspecified)	TEAD-YAP inh 59
Cc1ccc(Oc2ncnc3c2cnn3-c2ccccc2)cc1	TEAD-YAP inh 51
O=C(C1=C(O)C(=O)N(CCCN2CCOCC2)C1c1ccc(F)cc1)c1cccs1 (stereo unspecified)	none
COc1cc(Nc2nccn3c(-c4ccsc4)cnc23)cc(OC)c1OC	TEAD-YAP inh 55
O=C1CCCN1CCCNc1ccnc(Nc2ccccn2)n1	none
CN1CCC(Oc2ccc(C(=O)Nc3ccc4[nH]ncc4c3)cn2)CC1	TEAD-YAP inh 87.5
O=C(c1cc2n(n1)C(C(F)(F)F)CC(c1ccc3c(c1)OCO3)N2)N1CCN(c2cccc(Cl)c2)CC1 (stereo unspecified)	FBW7 act 3.7
CC(=O)c1cccc(Nc2nc(-c3ccc(C(C)(C)C)cc3)nc3ccccc23)c1	TEAD-YAP inh 58.9
Cc1ccccc1C(=O)Nc1sc2c(c1C(=O)O)CCC(C(C)(C)C)C2 (stereo unspecified)	none
COc1cccc(CN2CCN(Cc3ccc(F)cc3)C(CCO)C2)c1OC (stereo unspecified)	none
COC(=O)CNC(=O)c1ccc(C)cc1	none
Cc1nn2c(=O)/c(=C\c3ccccn3)sc2nc1=O	MITF inh 70
COc1ccc(S(=O)(=O)N2CCN(c3cc(-n4cccn4)ncn3)CC2)cc1C	TEAD-YAP inh 33
OCCn1c(-c2ccc(I)cc2)csc1=Nc1cccc(Cl)c1	none
CC(C)(C)NC(=O)CSc1nc(-c2ccccc2)cs1	TEAD-YAP inh 61.8
Cc1ccc(Nc2nc(-c3c(C)nc4ncccn34)cs2)c(C)c1	TEAD-YAP inh 51.9
Cc1ccc[n+](C(C)C(=O)c2ccccc2)c1 (stereo unspecified)	none
COc1cc(C(=O)NNC(=O)CCc2c[nH]c3ccccc23)ccc1OC(C)C	none
CC(=O)Nc1ccc(/C=c2\sc3nc4ccccc4n3c2=O)cc1	TEAD-YAP inh 57
CCSCCOC(=O)c1[nH]c2c(c1C)C(=O)CC(c1cccs1)C2 (stereo unspecified)	TEAD-YAP inh 55
Cn1c(CS(=O)(=O)c2ccccc2)c(C#N)c2ccccc21	TEAD-YAP inh 34.4
O=C(O)c1ccc2c(c1)C(=O)N(c1ccc(N3C(=O)C4C5CCC(C5)C4C3=O)cc1)C2=O (stereo unspecified)	none
O=C(N/N=C/c1ccc(O)cc1O)c1ccc(I)cc1	TEAD-YAP inh 45.5
Cn1c(Nc2nc(NC3CC3)c3ncn(-c4ccsc4)c3n2)nc2ccccc21	TEAD-YAP inh 59
